# According to PubChem BioAssay:
# Results filed as inconclusive are left out. Activity calls are given as the source filed them. Unless noted, no cut-off is given here; in the data, nearly all actives have AC50 up to about 26 µM.
# Key:
# [1] = drug combination growth inhibition, ovarian cancer – cell-based, oncology-focused library, rucaparib conditional, profiling panel (AID 1508598;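 active = normalized viability below 100% at a tested concentration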); settings: patient-derived ovarian cancer cells, CellTiter-Glo viability, 144 h, stronger effect = lower value
# [2] = viability loss in pontine glioma line – cell-based, SU-DIPG-XVII, MIPE5.0, CellTiter-Glo, qHTS, dose response (AID 1347060); settings: CellTiter-Glo ATP luminescence;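 for AC50: cells exposed to compound for 48 hours before viability readout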
# [3] = viability loss in pontine glioma line – cell-based, SU-DIPG-XIII, MIPE5.0, CellTiter-Glo, qHTS, dose response (AID 1347064; cut-off not given, nearly all actives have AC50 up to about 23 µM;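 for AC50: cells exposed to compound for 48 hours before the viability read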); settings: CellTiter-Glo ATP luminescence
# [4] = viability loss in pontine glioma line – cell-based, SU-DIPG-XXV, MIPE5.0, CellTiter-Glo, qHTS, dose response (AID 1347065); settings: CellTiter-Glo ATP luminescence;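 note: cells exposed to compound for 48 hours before ATP readout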
# [5] = JHH-DIPG-1 glioma cell viability, MIPE5.0 library, CellTiter-Glo luminescence, qHTS (AID 1347067); settings: JHH-DIPG-1 glioma viability, CellTiter-Glo ATP luminescence;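 note: cells exposed to compound for 48 hours before readout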
# [6] = growth inhibition of DIPG cells – cell-based, MIPE5.0 library, qHTS (AID 1347068; cut-off not given, nearly all actives have IC50 up to about 30 µM;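 for IC50: cells exposed to compound for 48 hours before viability readout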); settings: SU-DIPG-XXV viability
# [7] = growth inhibition, single agent or in combination, cell-based, chromothripsis tumors, cisplatin or BGB combos (AID 1671449; in the data active = inhibition above about 80%;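 note: cells exposed for 96 hours; 0% = vehicle DMSO and 100% = killing by high DMSO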); settings: LFS_MB_P medulloblastoma cells
# [8] = growth inhibition, single agent and combos, cell-based, chromothripsis tumors, cisplatin or BGB combos (AID 1671450; in the data active = inhibition above about 80%;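 note: cells exposed to compound for four days; 0% = vehicle DMSO and 100% = cell killing by high DMSO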); settings: HDN33 neuroblastoma cells, stronger effect = higher value
# [9] = growth inhibition, single agents and combos, ICB984, cell-based, cisplatin or BGB combos, synergistic combos for chromothripsis tumors (AID 1671451; call rule not given here;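 note: cells exposed for 96 hours before readout; 0% = vehicle DMSO and 100% = killing by high DMSO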); settings: ICB984 medulloblastoma cells, drug combinations, stronger effect = higher value
# [10] = growth inhibition, single agents and combos, LFS_MB_1R, cell-based, cisplatin or BGB combos, synergistic combos for chromothripsis tumors (AID 1671452; in the data active = inhibition above about 80%;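 note: cells exposed for 96 hours before readout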); settings: LFS_MB_1R medulloblastoma cells, stronger effect = higher value
# [11] = growth inhibition, single agents and combos, HTB85, cell-based, BGB or cisplatin IC20 combos, synergistic combos for chromothripsis tumors (AID 1671453; in the data active = inhibition above about 80%;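 note: cells exposed for 96 hours before readout; 0% = vehicle DMSO and 100% = high DMSO killing control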); settings: HTB85 osteosarcoma cells, drug combinations, stronger effect = higher value
# [12] = growth inhibition, single agents and combos, CRL2098, cell-based, BGB or cisplatin IC20 combos, synergistic combos for chromothripsis tumors (AID 1671454; in the data active = inhibition above about 80%;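 note: cells exposed for 96 h before readout; 0% = vehicle DMSO and 100% = killing by high DMSO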); settings: CRL2098 osteosarcoma cells, drug combinations, stronger effect = higher value
# [13] = growth inhibition, single agents and combos, HD-MB03, cell-based, BGB or cisplatin IC20 combos, synergistic combos for chromothripsis tumors (AID 1671455; in the data active = inhibition above about 83%;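 note: 0% = vehicle DMSO and 100% = high DMSO as cytotoxic control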); settings: HD-MB03 medulloblastoma cells, stronger effect = higher value
# [14] = growth inhibition, single agents and combos, UWB1.289, cell-based, BGB or cisplatin combos, synergistic combos for chromothripsis tumors (AID 1671456; in the data active = inhibition above about 80%;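 note: cells exposed to compound for four days; 0% = vehicle DMSO and 100% = killing by high DMSO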); settings: UWB1.289 ovarian carcinoma cells, stronger effect = higher value
# [15] = growth inhibition, MDA-MB-436, cell-based, BGB or cisplatin combos, synergistic combos for chromothripsis tumors (AID 1671458; call rule not given here;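 note: cells exposed for 96 hours; 0% = vehicle DMSO and 100% = killing by high DMSO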); settings: MDA-MB-436 breast carcinoma growth inhibition, drug combinations, stronger effect = higher value
# [16] = BT084 cell growth, single and combined drugs, ICGC_MB145, cisplatin and BGB IC40 combos (AID 1671461; in the data active = inhibition above about 80%;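 note: cells exposed to drugs for 96 hours; 0% = vehicle DMSO and 100% = high DMSO full killing control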); settings: BT084 medulloblastoma cells, drug combinations, stronger effect = higher value
# [17] = RCMB18 cell growth, single agent and combined, cisplatin and BGB IC40 combos (AID 1671462; in the data active = inhibition above about 80%;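 note: cells exposed to compound for four days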); settings: RCMB18 medulloblastoma cells, stronger effect = higher value
# [18] = CRL1545 cell growth, single agent and combined, cisplatin and BGB IC20 combos (AID 1671464; in the data active = inhibition above about 80%;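 note: cells exposed to compound for 96 hours before readout; 0% = vehicle DMSO and 100% = high DMSO killing control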); settings: CRL1545 osteosarcoma cells, stronger effect = higher value
# [19] = viability loss with induced miR-34 in A549 – imaging, A549 dox-inducible miR-34, nuclei and caspase counts, primary screen (AID 1347080;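 active = compounds whose cell count with miR-34 switched on is under 0.7 times the count with it off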); settings: A549 miR-34 inducible, Hoechst nuclei count, 48 h
# [20] = MELAS cybrid and Rieske KO viability enhancers – cell-based, MELAS cybrids, Rieske KO mouse fibroblasts, CellTiter-Glo, primary screen (AID 1508586;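 active = mean z-score across replicates of 1.96 or higher in either the MELAS or the Rieske mutant cell line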;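 note: z relative to plate mean and SD of compound and empty wells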); settings: low glucose
# [21] = measured here: combination with BGB IC40, at 0.05 µM
# [22] = measured here: with BGB IC20 combination, at 0.5 µM
# [23] = measured here: with cisplatin IC20 combination, at 0.5 µM
# [24] = measured here: combination with cisplatin, at 0.5 µM
smiles,measurement,setting,value
COc1cc(Nc2nc3ccccc3nc2NS(=O)(=O)c2ccc(NC(=O)c3ccc(C)c(OC)c3)cc2)cc(OC)c1,viability,"[1]; at 0.0781 µM, OCI-P5x cells, without rucaparib",108% (inactive)
same,viability,"[1]; at 0.313 µM, OCI-C5x cells, with rucaparib 10 µM, 100% = cells with rucaparib alone",108% (inactive)
same,viability,"[1]; at 0.313 µM, OCI-C5x cells, without rucaparib",116% (inactive)
same,viability,"[1]; at 0.313 µM, OCI-P5x cells, with rucaparib 20 µM, 100% = cells with rucaparib alone",107% (inactive)
same,viability,"[1]; at 0.313 µM, OCI-P5x cells, without rucaparib",104% (inactive)
same,viability,"[1]; at 1.25 µM, OCI-C5x cells, with rucaparib 10 µM, 100% = cells with rucaparib alone",106% (inactive)
same,viability,"[1]; at 1.25 µM, OCI-C5x cells, without rucaparib",120% (inactive)
same,viability,"[1]; at 1.25 µM, OCI-P5x cells, with rucaparib 20 µM, 100% = cells with rucaparib alone",90.5% (active)
same,viability,"[1]; at 1.25 µM, OCI-P5x cells, without rucaparib",108% (inactive)
same,viability,"[1]; at 5 µM, OCI-C5x cells, with rucaparib 10 µM, 100% = cells with rucaparib alone",111% (inactive)
same,viability,"[1]; at 5 µM, OCI-C5x cells, without rucaparib",121% (inactive)
same,viability,"[1]; at 5 µM, OCI-P5x cells, with rucaparib 20 µM, 100% = cells with rucaparib alone",92.1% (active)
same,viability,"[1]; at 5 µM, OCI-P5x cells, without rucaparib",111% (inactive)
COc1ccc(C(=O)C2CCN(CC(=O)N(Cc3nc4c(c(=O)[nH]3)COCC4)CC3CC3)CC2)cc1,outcome,[2],inactive
same,outcome,[3],inactive
same,outcome,[4],inactive
same,outcome,[5],inactive
same,outcome,[6],inactive
same,inhibition,"[7]; at 0.5 µM, stronger effect = higher value",-26.8% (inactive)
same,inhibition,"[7]; measured here: combination with BGB IC20, at 0.005 µM",-22.7%
same,inhibition,"[7]; measured here: combination with BGB IC40, at 0.005 µM",-42.7%
same,inhibition,[7]; [21],-55.1%
same,inhibition,"[7]; measured here: combination with cisplatin, at 0.5 µM, stronger effect = higher value",-22.8%
same,inhibition,"[7]; measured here: combination with cisplatin, at 5 µM, stronger effect = higher value",-44.7%
same,inhibition,"[8]; BGB combo, at 5 µM",-14.7%
same,inhibition,[8]; at 0.5 µM,19.2% (inactive)
same,inhibition,"[8]; cisplatin combo, at 5 µM",9.88%
same,inhibition,[8]; [22],15.5%
same,inhibition,[8]; [23],24.9%
same,inhibition,"[8]; single agent, at 5 µM",15.7%
same,inhibition,"[9]; BGB IC20 combo, at 0.005 µM",-9.62%
same,inhibition,"[9]; BGB IC40 combo, at 0.005 µM",-29.7%
same,inhibition,"[9]; BGB IC40 combo, at 0.05 µM",-4.73%
same,inhibition,[9]; at 0.5 µM,-22.8% (inactive)
same,inhibition,"[9]; cisplatin combo, at 0.05 µM",-10.1%
same,inhibition,"[9]; cisplatin combo, at 0.5 µM",-15%
same,inhibition,"[9]; cisplatin combo, at 5 µM",-26%
same,inhibition,"[9]; measured here: 5 uM single agent, at 5 µM",-16%
same,inhibition,[10]; at 0.5 µM,-33% (inactive)
same,inhibition,[10]; [21],-55.7%
same,inhibition,[10]; [24],-42.4%
same,inhibition,"[10]; measured here: combination with cisplatin, at 5 µM",-67.1%
same,inhibition,[11]; at 0.5 µM,14.2% (inactive)
same,inhibition,"[11]; measured here: with BGB IC20, at 0.5 µM",33.7%
same,inhibition,"[11]; measured here: with BGB IC20, at 5 µM",10.5%
same,inhibition,"[11]; measured here: with cisplatin IC20, at 0.5 µM",-3.3%
same,inhibition,"[11]; measured here: with cisplatin IC20, at 5 µM",4.94%
same,inhibition,"[11]; single agent, at 5 µM",15.4%
same,inhibition,[12]; at 0.5 µM,-25.5% (inactive)
same,inhibition,"[12]; measured here: combination with BGB at IC20, at 0.5 µM",-15.2%
same,inhibition,"[12]; measured here: combination with cisplatin at IC20, at 0.5 µM",-29.9%
same,inhibition,[13]; at 0.5 µM,-6.43% (inactive)
same,inhibition,"[13]; measured here: combo with BGB at IC20, at 0.5 µM",-11.5%
same,inhibition,"[13]; measured here: combo with cisplatin at IC20, at 0.5 µM",-4.57%
same,inhibition,[14]; at 0.5 µM,0.15% (inactive)
same,inhibition,"[14]; measured here: inhibition with BGB combination, at 0.05 µM",-7.89%
same,inhibition,"[14]; measured here: inhibition with cisplatin combination, at 0.05 µM",-13.7%
same,inhibition,[15]; at 0.5 µM,-12.3% (inactive)
same,inhibition,"[15]; measured here: BGB combination, at 0.5 µM",-9.1%
same,inhibition,"[15]; measured here: BGB combination, at 5 µM",-21.6%
same,inhibition,"[15]; measured here: cisplatin combination, at 0.5 µM",-32.8%
same,inhibition,"[15]; measured here: cisplatin combination, at 5 µM",-17.8%
same,inhibition,[16]; at 0.5 µM,-24.2% (inactive)
same,inhibition,"[16]; cisplatin combination, at 0.5 µM",-30.1%
same,inhibition,"[16]; cisplatin combination, at 5 µM",-190%
same,inhibition,"[16]; measured here: BGB IC40 combination 0.05 uM, at 0.05 µM",-40%
same,inhibition,"[16]; single agent, at 5 µM",-16.6%
same,inhibition,[17]; at 0.5 µM,-19.3% (inactive)
same,inhibition,"[17]; cisplatin combo, at 5 µM",-12.1%
same,inhibition,"[17]; measured here: BGB IC40 combination, at 0.05 µM",-3.95%
same,inhibition,[17]; [24],-13.9%
same,inhibition,"[17]; single agent, at 5 µM",8.88%
same,inhibition,[18]; at 0.5 µM,9.43% (inactive)
same,inhibition,[18]; [22],5.59%
same,inhibition,[18]; [23],9.92%
same,inhibition,"[18]; single agent, at 0.05 µM",-39.6%
same,inhibition,"[18]; single agent, at 5 µM",-10.3%
COc1nc(N)nc2c1ncn2C1OC(CO)C(O)C1O (stereo not drawn),outcome,[2],inactive
same,outcome,[3],inactive
same,outcome,[4],inactive
same,outcome,[5],inactive
same,outcome,[6],inactive
same,fold change,"[19]; stronger effect = lower value, cell number ratio, induced over uninduced",0.895 (inactive)
same,fold change,[19]; measured here: relative caspase fold change +Dox/-Dox,0.879
same,cell count,"[19]; measured here: total cells with miR-34 induction, stronger effect = lower value",6660
same,cell count,[19]; measured here: total cells without miR-34 induction,7440
same,z-score,"[20]; MELAS cybrid survival, CellTiter-Glo 48 h, stronger effect = higher value",-0.422 (inactive)
same,z-score,"[20]; Rieske KO mouse fibroblast survival, CellTiter-Glo 72 h",-0.253
c1ccc2c(-c3cnn4cc(-c5ccc(N6CCNCC6)cc5)cnc34)ccnc2c1,AC50,[2],3.32 µM (active)
same,AC50,[3],5.25 µM (active)
same,AC50,[4],2.63 µM (active)
same,AC50,[5],2.63 µM (active)
same,IC50,[6],5.9 µM (active)
Cc1nc(-c2cn3c(n2)-c2ccc(-c4cnn(C(C)(C)C(N)=O)c4)cc2OCC3)n(C(C)C)n1,AC50,[2],0.525 µM (active)
same,AC50,[3],0.295 µM (active)
same,AC50,[4],0.105 µM (active)
same,IC50,[6],1.66 µM (active)
C[C@H]1COCCN1c1cc(C2(S(=O)(=O)C3CC3)CC2)nc(-c2ccc(NC(=S)NCCO)cc2)n1,AC50,[2],0.295 µM (active)
same,AC50,[3],0.332 µM (active)
same,AC50,[4],0.0263 µM (active)
same,IC50,[6],4.68 µM (active)
C/C(=N\NC(=O)c1cccc(S(=O)(=O)N2CCOCC2)c1)c1cc(Cl)ccc1O,AC50,[2],18.6 µM (active)
same,AC50,[3],9.34 µM (active)
same,AC50,[4],16.6 µM (active)
same,outcome,[6],inactive
Cc1ncc(NC(=O)c2ccc(CN3CCN(C)CC3)c(C(F)(F)F)c2)cc1Nc1nccc(-c2cccnc2)n1,AC50,[2],23.5 µM (active)
same,AC50,[3],9.34 µM (active)
same,AC50,[4],18.6 µM (active)
same,outcome,[6],inactive
Cc1ccc(-n2nc(C(C)(C)C)cc2NC(=O)NCc2cc(F)ccc2Oc2ccc3c(cnn3CCO)c2)cc1,AC50,[2],10.5 µM (active)
same,AC50,[3],6.61 µM (active)
same,AC50,[4],5.25 µM (active)
same,IC50,[6],18.6 µM (active)
CC(C)(O)c1coc(S(=O)(=O)NC(=O)Nc2c3c(cc4c2CCC4)CCC3)c1,outcome,[2],inactive
same,outcome,[3],inactive
same,outcome,[4],inactive
same,outcome,[6],inactive
Cc1[nH]c2ccc(F)cc2c1-c1nc2c3cccnc3c3ncccc3c2[nH]1,AC50,[2],6.79 µM (active)
same,AC50,[3],1.35 µM (active)
same,AC50,[4],1.91 µM (active)
same,IC50,[6],2.7 µM (active)
CC(=NNC(=O)c1cccc(S(=O)(=O)N2CCOCC2)c1)c1cc(Cl)ccc1O,AC50,[2],8.33 µM (active)
same,AC50,[3],6.61 µM (active)
same,AC50,[4],5.9 µM (active)
same,outcome,[6],inactive
COc1ncc(-c2ccc3c(Nc4cc(Oc5cc(F)cc(F)c5)cc(C(=O)O)c4)c(S(=O)(=O)NC4CC4)cnc3c2)c(OC)n1,outcome,[2],inactive
same,outcome,[3],inactive
same,outcome,[4],inactive
same,outcome,[6],inactive
O=C(c1ccc(NS(=O)(=O)c2cccc3cccnc23)cc1)N1CCN(CC2CC2)CC1,outcome,[2],inactive
same,outcome,[3],inactive
same,outcome,[4],inactive
same,outcome,[6],inactive
